# From PubChem BioAssay AID1626 (SRMLSC, 2009)
# Out of some 220,000 compounds screened, about 2,000 (0.91%) were called active. About 2% were inconclusive and are not listed. Cut-off read from the data, not from the text of the source: inconclusive = inhibition above about 80% without an active follow-up result; inactive = below that; test concentration not stated here. A selection follows. Measured potencies and affinities stand elsewhere.
# Test: M. tuberculosis H37Rv growth inhibitors, H37Rv strain (AID 1626);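 note: bacteria incubated seven days before Alamar blue readout; 0% = bacteria only wells and 100% = bacteria with antibiotic wells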
# Details: active compounds read high, concentration not given here
row,Structure (SMILES),inhibition
1,Cc1nc(SCC(=O)Nc2cccc(Cl)c2)n[nH]1,-3.06% (inactive)
2,O=C1CCC/C(=N\NC(=O)c2ccc(COc3ccccc3-c3ccccc3)cc2)C1,4.62% (inactive)
3,Cc1cccc(N2CC(C(=O)OCC(=O)c3ccc(OC(=O)c4cccs4)cc3)CC2=O)c1C (stereo not given),1.47% (inactive)
4,CN(CCOC(=O)c1ccc2c(c1)OCO2)C(C)(C)C,-1.44% (inactive)
5,CC1=CC2=NC(=O)/C(=C\c3cccn3CCOc3cc(C)ccc3C)C(=N)N2O1,12.3% (inactive)
6,O=C(CCc1ccccc1)N1N=C(c2ccncc2)CC1(O)C(F)(F)F (stereo not given),-7.97% (inactive)
7,O=C(NCCN1CCCCC1)Nc1ccc(F)c(Cl)c1,-6.79% (inactive)
8,Cc1[nH]n(C)c(=O)c1N=Nc1ccc(S(C)(=O)=O)cc1,-6.82% (inactive)
9,Cc1ccc(N=Nc2c(C)[nH]n(C(N)=S)c2=O)cc1,-3.59% (inactive)
10,COc1ccc(-c2nnc(SCC(=O)NC(C)C)n2CC2CCCO2)cc1OC (stereo not given),-10.3% (inactive)
11,COc1ccc(C2/C=C\CN(C(=O)Nc3ccccc3)CC(=O)N2Cc2ccc(F)cc2)cc1 (stereo not given),-8.73% (inactive)
12,COc1ccc(C2/C=C\CN(C(=O)Oc3ccc(C(F)(F)F)cc3)CC(=O)N2Cc2ccc(F)cc2)cc1 (stereo not given),2.36% (inactive)
13,COc1ccc(NC(=O)C(=O)NCCCn2ccnc2)cc1,-13.8% (inactive)
14,O=C(Nc1csc([N+](=O)[O-])c1)Nc1ccccc1Cl,76.8% (inactive)
15,O=C(Nc1csc([N+](=O)[O-])c1)Nc1c(Cl)cccc1Cl,0.45% (inactive)
16,O=C(CN(CCc1ccccc1)S(=O)(=O)c1ccc(Br)cc1)N/N=C/c1ccccc1C(=O)O,1.98% (inactive)
17,COc1ccc(-n2nc(C(N)=O)c(O)cc2=O)cc1,-4.24% (inactive)
18,COc1ccccc1CNC(=O)CN1C(=O)CSc2ccc(S(=O)(=O)N3CCCC3)cc21,-3.73% (inactive)
19,CCOC(=O)c1ccc(N2C(=O)c3n[nH]c(C)c3C2c2ccccc2)cc1 (stereo not given),-3.14% (inactive)
20,CCOC(=O)c1ccc(N2C(=O)c3n[nH]c(C)c3C2c2ccco2)cc1 (stereo not given),0.01% (inactive)
21,Cc1[nH]c2ccc(F)cc2c1CCN(Cc1cccnc1)C(=S)Nc1ccccc1,-0.56% (inactive)
22,CCCCCCCN1C2=NCCN2c2ccccc21,-5.76% (inactive)
23,CCCCC1=CC2=CC(=O)C(C)(OC(=O)CC)C(=O)C2=CN1CCN1CCOCC1 (stereo not given),2.28% (inactive)
24,Cc1ccc(C2C(C#N)=C(N)OC3=C2C(=O)CC(C)(C)C3)s1 (stereo not given),2.18% (inactive)
25,CC1(C)CC(=O)C2=C(C1)OC(N)=C([N+](=O)[O-])C2c1cccs1 (stereo not given),3.66% (inactive)
